# Article PMC7862700, “An all-to-all approach to the identification of sequence-specific readers for epigenetic DNA modifications on cytosine”
# Key:
# Experiment in all cases: DAPPL (digital affinity profiling via proximity ligation, sequencing); 10 mM Tris-HCl pH 7.5, 50 mM NaCl, 1 mM DTT, 4% glycerol, room temperature, 30 min; GST-TFs on glutathione beads, 16-mer random dsDNA library, 0.1% formaldehyde crosslink after washing; high values mean tight binding
# FLI1 = target: T1, FLI1 (Homo sapiens, UniProt Q01543 1-452); conditions: protein: recombinant; tags: N-terminal GST; dsDNA, one strand shown
# T1 sequence: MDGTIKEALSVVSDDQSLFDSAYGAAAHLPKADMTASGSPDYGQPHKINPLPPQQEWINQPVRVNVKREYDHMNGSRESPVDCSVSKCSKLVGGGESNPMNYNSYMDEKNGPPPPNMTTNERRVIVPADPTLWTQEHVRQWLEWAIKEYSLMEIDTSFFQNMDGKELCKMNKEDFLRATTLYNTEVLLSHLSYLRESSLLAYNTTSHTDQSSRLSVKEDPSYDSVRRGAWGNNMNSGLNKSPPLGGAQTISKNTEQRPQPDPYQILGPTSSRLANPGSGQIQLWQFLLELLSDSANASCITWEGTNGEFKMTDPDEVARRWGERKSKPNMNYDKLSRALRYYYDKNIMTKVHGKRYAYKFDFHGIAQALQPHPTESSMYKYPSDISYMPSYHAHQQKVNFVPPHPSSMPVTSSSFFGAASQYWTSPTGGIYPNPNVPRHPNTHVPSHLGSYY
# Method in brief: (§1)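 A tag-only sample was pooled with DNA-barcoded human transcription factors that had been expressed in yeast as GST fusions and captured on glutathione beads. The pools were incubated for 30 min at room temperature with 200 nmole of a random double-stranded 16-mer DNA library in Tris/NaCl/DTT/glycerol buffer, then washed, crosslinked with 0.1% formaldehyde, proximity-ligated (BsaI/T4 ligase, 1 h, 37 °C), PCR-amplified and sequenced on an Illumina NextSeq500. Binding signal is each hexamer's read frequency for a factor divided by its frequency for the tag-only sample.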
# ELK1 = target: T2, ELK1 (Homo sapiens, UniProt P19419 1-428); conditions: protein: recombinant; tags: N-terminal GST; dsDNA, one strand shown
# T2 sequence: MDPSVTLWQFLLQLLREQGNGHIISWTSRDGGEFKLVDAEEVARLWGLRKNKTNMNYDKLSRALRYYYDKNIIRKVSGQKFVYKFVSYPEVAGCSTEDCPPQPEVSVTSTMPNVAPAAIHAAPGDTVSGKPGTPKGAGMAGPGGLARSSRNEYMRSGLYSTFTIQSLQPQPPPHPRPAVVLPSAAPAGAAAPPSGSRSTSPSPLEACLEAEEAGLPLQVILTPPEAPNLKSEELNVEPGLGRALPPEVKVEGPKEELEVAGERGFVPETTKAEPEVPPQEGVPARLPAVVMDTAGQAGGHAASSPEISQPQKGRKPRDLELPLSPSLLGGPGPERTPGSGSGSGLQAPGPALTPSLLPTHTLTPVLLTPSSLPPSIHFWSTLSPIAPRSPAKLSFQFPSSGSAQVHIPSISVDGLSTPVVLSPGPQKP
# Method in brief: as §1
# GABPA = target: T3, GABPA (Homo sapiens, UniProt Q06546 1-454); conditions: protein: recombinant; tags: N-terminal GST; dsDNA, one strand shown
# T3 sequence: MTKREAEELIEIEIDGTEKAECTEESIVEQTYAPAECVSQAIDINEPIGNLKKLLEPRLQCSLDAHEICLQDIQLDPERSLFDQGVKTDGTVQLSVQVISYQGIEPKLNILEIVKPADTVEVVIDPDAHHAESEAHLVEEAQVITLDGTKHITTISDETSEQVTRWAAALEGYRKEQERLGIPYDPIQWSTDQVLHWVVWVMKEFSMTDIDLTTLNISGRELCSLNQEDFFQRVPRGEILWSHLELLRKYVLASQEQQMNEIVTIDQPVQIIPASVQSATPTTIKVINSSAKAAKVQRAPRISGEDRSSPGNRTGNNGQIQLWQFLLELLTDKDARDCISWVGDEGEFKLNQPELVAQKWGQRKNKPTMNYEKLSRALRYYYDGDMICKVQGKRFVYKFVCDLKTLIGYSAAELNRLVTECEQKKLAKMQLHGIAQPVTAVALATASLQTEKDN
# Method in brief: as §1
# ERG = target: T4, ERG (Homo sapiens, UniProt P11308 1-479); conditions: protein: recombinant; tags: N-terminal GST; dsDNA, one strand shown
# T4 sequence: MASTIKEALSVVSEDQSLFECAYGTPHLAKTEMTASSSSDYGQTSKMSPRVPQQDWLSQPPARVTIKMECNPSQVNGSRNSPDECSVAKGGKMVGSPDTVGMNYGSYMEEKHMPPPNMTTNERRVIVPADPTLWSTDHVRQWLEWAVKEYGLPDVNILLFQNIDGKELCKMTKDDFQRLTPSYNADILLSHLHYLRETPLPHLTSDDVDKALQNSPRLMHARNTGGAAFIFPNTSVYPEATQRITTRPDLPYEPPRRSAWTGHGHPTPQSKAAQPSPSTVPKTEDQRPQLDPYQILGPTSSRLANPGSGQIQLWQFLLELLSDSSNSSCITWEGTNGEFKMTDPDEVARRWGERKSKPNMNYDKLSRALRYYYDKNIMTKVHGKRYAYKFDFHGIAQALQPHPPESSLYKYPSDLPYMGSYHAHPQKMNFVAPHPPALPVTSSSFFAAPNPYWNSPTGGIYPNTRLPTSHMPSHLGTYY
# Method in brief: as §1
# ELF1 = ELF1 (Homo sapiens, UniProt P32519 1-619); conditions: protein: recombinant; tags: N-terminal GST; dsDNA, one strand shown
# Method in brief: as §1
# EHF = target: T5, EHF (Homo sapiens, UniProt Q9NZC4 1-300); conditions: protein: recombinant; tags: N-terminal GST; dsDNA, one strand shown
# T5 sequence: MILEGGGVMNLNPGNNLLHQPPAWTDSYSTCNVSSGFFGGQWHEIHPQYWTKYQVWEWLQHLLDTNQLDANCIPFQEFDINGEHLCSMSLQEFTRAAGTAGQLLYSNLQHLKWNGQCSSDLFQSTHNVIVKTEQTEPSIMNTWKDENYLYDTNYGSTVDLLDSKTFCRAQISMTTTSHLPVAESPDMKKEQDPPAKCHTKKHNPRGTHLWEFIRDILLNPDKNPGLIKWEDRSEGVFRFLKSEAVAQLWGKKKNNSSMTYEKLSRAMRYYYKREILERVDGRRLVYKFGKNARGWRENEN
# Method in brief: as §1
# SPI1 = SPI1 (Homo sapiens, UniProt P17947 1-270); conditions: protein: recombinant; tags: N-terminal GST; dsDNA, one strand shown
# Method in brief: as §1
# SPIB = SPIB (Homo sapiens, UniProt Q01892 1-262); conditions: protein: recombinant; tags: N-terminal GST; dsDNA, one strand shown
# Method in brief: as §1
# ELK3 = target: T6, ELK3 (Homo sapiens, UniProt P41970 1-407); conditions: protein: recombinant; tags: N-terminal GST; dsDNA, one strand shown
# T6 sequence: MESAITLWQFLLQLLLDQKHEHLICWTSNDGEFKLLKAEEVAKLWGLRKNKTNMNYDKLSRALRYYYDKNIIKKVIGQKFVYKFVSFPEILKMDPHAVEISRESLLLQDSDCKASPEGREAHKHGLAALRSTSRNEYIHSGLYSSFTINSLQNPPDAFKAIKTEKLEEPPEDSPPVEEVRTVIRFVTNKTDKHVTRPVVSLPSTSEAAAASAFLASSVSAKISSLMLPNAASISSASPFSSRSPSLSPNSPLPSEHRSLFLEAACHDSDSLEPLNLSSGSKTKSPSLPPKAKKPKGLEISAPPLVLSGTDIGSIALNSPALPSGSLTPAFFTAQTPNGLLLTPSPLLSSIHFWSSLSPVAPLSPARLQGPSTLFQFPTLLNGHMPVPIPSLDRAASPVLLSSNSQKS
# Method in brief: as §1
# FEV = target: T7, FEV (Homo sapiens, UniProt Q99581 1-238); conditions: protein: recombinant; tags: N-terminal GST; dsDNA, one strand shown
# T7 sequence: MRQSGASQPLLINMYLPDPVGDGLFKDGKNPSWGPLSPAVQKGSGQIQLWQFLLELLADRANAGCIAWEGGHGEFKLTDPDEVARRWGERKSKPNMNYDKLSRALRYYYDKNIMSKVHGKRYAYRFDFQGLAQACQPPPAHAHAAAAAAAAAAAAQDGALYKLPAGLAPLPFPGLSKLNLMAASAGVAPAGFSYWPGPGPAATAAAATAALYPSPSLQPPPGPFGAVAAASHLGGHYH
# Method in brief: as §1
# ETV5 = ETV5 (Homo sapiens, UniProt P41161 1-510); conditions: protein: recombinant; tags: N-terminal GST; dsDNA, one strand shown
# Method in brief: as §1
# HSF1 = HSF1 (Homo sapiens, UniProt Q00613 1-529); conditions: protein: recombinant; tags: N-terminal GST; chain copies: 3; dsDNA, one strand shown
# Method in brief: as §1
# SPIC = target: T8, SPIC (Homo sapiens, UniProt Q8N5J4 1-248); conditions: protein: recombinant; tags: N-terminal GST; dsDNA, one strand shown
# T8 sequence: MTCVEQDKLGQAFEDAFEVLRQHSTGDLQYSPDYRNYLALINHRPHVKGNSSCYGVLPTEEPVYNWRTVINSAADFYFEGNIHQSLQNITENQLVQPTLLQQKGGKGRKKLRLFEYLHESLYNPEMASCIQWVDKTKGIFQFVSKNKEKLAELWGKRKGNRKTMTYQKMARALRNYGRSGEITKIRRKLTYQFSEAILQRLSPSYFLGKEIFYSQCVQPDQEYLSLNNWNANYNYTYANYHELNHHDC
# Method in brief: as §1
# ELF4 = ELF4 (Homo sapiens, UniProt Q99607 1-663); conditions: protein: recombinant; tags: N-terminal GST; dsDNA, one strand shown
# Method in brief: as §1
# ELK4 = target: T9, ELK4 (Homo sapiens, UniProt P28324-2 1-405); conditions: protein: recombinant; tags: N-terminal GST; dsDNA, one strand shown
# T9 sequence: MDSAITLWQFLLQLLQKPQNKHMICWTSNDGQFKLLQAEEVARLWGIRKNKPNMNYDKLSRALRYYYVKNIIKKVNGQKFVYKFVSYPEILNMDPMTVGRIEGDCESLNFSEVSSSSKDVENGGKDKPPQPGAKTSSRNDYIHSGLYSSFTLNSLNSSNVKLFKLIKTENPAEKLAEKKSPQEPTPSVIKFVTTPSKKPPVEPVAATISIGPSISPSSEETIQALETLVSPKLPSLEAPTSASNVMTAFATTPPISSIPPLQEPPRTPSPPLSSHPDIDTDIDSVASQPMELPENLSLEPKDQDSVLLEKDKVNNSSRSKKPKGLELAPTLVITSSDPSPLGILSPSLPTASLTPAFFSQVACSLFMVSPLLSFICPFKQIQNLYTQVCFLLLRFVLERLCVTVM
# Method in brief: as §1
# ETV2 = target: T10, ETV2 (Homo sapiens, UniProt O00321 1-342); conditions: protein: recombinant; tags: N-terminal GST; dsDNA, one strand shown
# T10 sequence: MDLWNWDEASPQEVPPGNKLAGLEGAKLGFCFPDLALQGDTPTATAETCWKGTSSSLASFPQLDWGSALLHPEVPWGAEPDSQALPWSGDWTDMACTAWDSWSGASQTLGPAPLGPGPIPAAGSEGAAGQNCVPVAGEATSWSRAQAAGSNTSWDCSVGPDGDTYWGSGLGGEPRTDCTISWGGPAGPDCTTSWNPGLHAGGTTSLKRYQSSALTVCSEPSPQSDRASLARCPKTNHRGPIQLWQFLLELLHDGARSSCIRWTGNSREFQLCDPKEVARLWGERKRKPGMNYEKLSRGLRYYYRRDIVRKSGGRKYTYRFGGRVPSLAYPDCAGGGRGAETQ
# Method in brief: as §1
# ELF3 = target: T11, ELF3 (Homo sapiens, UniProt P78545 1-371); conditions: protein: recombinant; tags: N-terminal GST; dsDNA, one strand shown
# T11 sequence: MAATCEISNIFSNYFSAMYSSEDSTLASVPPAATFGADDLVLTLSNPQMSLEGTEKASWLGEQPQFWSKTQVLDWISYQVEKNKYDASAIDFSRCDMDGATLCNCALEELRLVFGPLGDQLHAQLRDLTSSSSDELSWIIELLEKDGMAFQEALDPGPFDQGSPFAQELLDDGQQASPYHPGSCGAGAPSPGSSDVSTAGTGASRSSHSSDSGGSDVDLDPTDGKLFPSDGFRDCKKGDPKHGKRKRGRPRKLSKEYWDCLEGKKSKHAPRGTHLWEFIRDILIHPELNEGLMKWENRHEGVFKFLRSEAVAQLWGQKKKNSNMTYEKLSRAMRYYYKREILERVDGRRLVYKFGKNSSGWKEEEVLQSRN
# Method in brief: as §1
# CRX = CRX (Homo sapiens, UniProt O43186 1-299); conditions: protein: recombinant; tags: N-terminal GST; dsDNA, one strand shown
# Method in brief: as §1
# ETV1 = ETV1 (Homo sapiens, UniProt P50549 1-477); conditions: protein: recombinant; tags: N-terminal GST; dsDNA, one strand shown
# Method in brief: as §1
# Chain of ELF4 (Q99607 whole entry): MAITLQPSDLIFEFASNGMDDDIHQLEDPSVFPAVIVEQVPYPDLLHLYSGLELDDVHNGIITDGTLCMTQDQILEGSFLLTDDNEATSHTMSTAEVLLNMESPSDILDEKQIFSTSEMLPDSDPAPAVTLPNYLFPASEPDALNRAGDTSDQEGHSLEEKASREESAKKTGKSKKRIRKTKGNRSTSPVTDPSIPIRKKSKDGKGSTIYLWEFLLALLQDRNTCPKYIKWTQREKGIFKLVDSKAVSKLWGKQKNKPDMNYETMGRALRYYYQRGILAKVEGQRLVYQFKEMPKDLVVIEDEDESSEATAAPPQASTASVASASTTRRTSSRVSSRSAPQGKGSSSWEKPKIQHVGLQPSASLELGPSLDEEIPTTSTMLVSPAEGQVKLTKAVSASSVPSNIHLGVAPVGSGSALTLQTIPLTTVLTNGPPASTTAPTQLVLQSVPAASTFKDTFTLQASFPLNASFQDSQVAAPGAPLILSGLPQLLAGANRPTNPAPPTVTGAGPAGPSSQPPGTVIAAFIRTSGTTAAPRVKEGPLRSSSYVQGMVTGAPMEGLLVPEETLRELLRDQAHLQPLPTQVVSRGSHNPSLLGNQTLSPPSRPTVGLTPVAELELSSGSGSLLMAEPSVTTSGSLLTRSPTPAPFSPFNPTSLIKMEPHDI
# Chain of ETV5 (P41161 whole entry): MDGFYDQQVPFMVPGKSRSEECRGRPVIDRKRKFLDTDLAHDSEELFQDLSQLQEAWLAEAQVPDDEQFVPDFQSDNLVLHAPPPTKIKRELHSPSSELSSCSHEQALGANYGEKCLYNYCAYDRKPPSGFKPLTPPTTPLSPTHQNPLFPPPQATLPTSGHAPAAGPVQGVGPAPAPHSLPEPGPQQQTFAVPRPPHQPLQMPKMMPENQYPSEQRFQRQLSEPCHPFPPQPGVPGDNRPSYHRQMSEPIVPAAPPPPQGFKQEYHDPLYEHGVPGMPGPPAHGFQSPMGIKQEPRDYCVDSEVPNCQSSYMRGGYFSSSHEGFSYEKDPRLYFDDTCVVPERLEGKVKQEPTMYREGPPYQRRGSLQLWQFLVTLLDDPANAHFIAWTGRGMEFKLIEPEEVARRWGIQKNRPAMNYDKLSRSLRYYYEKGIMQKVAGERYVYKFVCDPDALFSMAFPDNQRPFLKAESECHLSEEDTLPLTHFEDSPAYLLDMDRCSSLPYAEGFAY
# Chain of CRX (O43186 whole entry): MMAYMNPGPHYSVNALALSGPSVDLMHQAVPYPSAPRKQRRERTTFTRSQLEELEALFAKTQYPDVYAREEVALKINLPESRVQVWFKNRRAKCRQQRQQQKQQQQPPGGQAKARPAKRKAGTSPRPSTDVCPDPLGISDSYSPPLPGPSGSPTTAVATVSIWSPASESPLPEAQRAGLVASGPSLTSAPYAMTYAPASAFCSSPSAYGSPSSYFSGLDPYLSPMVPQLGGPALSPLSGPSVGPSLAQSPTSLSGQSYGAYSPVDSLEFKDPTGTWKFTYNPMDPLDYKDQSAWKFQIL
# Chain of SPIB (Q01892 whole entry): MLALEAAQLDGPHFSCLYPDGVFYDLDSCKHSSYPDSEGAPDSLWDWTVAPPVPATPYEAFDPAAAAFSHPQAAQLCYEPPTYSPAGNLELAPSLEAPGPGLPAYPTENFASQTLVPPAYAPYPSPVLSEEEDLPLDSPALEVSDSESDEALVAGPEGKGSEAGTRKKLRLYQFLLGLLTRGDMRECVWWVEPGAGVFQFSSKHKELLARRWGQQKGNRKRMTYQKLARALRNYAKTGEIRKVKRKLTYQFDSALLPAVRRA
# Chain of HSF1 (Q00613 whole entry): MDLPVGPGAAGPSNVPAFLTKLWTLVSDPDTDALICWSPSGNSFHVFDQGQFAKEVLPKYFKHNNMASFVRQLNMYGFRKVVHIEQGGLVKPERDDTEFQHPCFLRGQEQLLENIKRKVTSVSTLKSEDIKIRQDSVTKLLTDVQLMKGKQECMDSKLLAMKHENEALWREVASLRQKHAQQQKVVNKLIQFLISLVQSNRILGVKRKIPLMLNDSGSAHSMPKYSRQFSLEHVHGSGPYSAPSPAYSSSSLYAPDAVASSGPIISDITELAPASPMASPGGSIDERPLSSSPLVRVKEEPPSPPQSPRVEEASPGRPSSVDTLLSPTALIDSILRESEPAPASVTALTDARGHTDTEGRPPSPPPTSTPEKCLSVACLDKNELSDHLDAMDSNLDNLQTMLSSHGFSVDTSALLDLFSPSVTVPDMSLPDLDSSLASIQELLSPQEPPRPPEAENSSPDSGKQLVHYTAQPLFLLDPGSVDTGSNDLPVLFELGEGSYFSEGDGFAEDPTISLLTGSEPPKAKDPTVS
# Chain of ETV1 (P50549 whole entry): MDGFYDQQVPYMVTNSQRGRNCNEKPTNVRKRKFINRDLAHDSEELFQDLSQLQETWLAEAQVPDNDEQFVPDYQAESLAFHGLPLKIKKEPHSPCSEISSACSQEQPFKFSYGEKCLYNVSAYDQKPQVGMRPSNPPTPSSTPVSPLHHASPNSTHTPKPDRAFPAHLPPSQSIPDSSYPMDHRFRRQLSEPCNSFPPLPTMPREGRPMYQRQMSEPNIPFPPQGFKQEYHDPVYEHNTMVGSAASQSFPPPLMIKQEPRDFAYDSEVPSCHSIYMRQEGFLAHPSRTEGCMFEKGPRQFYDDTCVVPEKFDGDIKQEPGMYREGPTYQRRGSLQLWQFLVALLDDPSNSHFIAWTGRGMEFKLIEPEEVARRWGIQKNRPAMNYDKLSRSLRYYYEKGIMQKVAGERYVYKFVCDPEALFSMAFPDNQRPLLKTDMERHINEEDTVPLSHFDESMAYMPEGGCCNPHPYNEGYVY
# Chain of ELF1 (P32519 whole entry): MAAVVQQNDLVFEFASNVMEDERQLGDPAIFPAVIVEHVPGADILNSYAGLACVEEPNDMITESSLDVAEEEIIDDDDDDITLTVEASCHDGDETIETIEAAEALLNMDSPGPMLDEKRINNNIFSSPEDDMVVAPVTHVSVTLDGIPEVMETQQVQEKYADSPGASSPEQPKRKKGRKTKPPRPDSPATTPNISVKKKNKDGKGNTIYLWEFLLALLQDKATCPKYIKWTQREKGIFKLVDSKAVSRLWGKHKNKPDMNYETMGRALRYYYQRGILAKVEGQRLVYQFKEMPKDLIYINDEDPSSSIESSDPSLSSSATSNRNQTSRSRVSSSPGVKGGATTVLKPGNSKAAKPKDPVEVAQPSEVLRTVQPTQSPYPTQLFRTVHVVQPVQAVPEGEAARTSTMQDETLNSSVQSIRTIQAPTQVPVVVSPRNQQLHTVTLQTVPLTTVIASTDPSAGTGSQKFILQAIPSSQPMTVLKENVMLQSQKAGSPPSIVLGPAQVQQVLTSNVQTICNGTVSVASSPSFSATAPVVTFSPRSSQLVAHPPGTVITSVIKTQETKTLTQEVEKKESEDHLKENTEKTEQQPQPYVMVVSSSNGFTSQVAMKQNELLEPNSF
sequence,measurement,setting,value
ACCCGC,binding signal,FLI1,"1.27 fold enrichment (6-mer frequency, TF over GST control)"
same,binding signal,ELK1,"1.29 fold enrichment (6-mer frequency, TF over GST control)"
same,binding signal,GABPA,"1.35 fold enrichment (6-mer frequency, TF over GST control)"
same,binding signal,ERG,"1.21 fold enrichment (6-mer frequency, TF over GST control)"
same,binding signal,ELF1,"1.33 fold enrichment (6-mer frequency, TF over GST control)"
same,binding signal,EHF,"1.2 fold enrichment (6-mer frequency, TF over GST control)"
same,binding signal,SPI1,"1.32 fold enrichment (6-mer frequency, TF over GST control)"
same,binding signal,SPIB,"1.27 fold enrichment (6-mer frequency, TF over GST control)"
same,binding signal,ELK3,"1.32 fold enrichment (6-mer frequency, TF over GST control)"
same,binding signal,FEV,"1.24 fold enrichment (6-mer frequency, TF over GST control)"
same,binding signal,ETV5,"1.24 fold enrichment (6-mer frequency, TF over GST control)"
same,binding signal,HSF1,"1.13 fold enrichment (6-mer frequency, TF over GST control)"
same,binding signal,SPIC,"1.16 fold enrichment (6-mer frequency, TF over GST control)"
same,binding signal,ELF4,"1.35 fold enrichment (6-mer frequency, TF over GST control)"
same,binding signal,ELK4,"1.39 fold enrichment (6-mer frequency, TF over GST control)"
same,binding signal,ETV2,"1.24 fold enrichment (6-mer frequency, TF over GST control)"
same,binding signal,ELF3,"1.15 fold enrichment (6-mer frequency, TF over GST control)"
same,binding signal,CRX,"1.1 fold enrichment (6-mer frequency, TF over GST control)"
same,binding signal,ETV1,"1.27 fold enrichment (6-mer frequency, TF over GST control)"
